Data on 16 compounds can be found in PubChem BioAssay (EPA / NIEHS).

The target of assay [1] is human Retinoid X Receptor beta (RXRb), RXRB (gene 6257) (UniProt P28702). As to the kind of experiment: ATG_RXRb_TRANS: Attagene TRANS-FACTORIAL HepG2 Assay for human Retinoid X Receptor beta (RXRb) (AID 2283013; active = hit-call score of the fitted dose curve at least 0.9, where 1 is the maximum). Summed up: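 HepG2 cells transiently transfected with multiplexed reporter units driven by GAL4-UAS and exogenous chimeric NR-Gal4 proteins; treated 24 h. Reporter mRNA measured by RT-PCR, 6-FAM labelling and capillary electrophoresis; gain-of-signal fitted versus DMSO baseline.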

Assay [2] addresses human Thyroid Receptor alpha (THRa1), THRA (gene 7067) (UniProt P10827). The experiment in a line: ATG_THRa1_TRANS: Attagene TRANS-FACTORIAL HepG2 Assay for human Thyroid Receptor alpha (THRa1) (AID 2283014; active = hit-call score of the fitted dose curve at least 0.9, where 1 is the maximum). In short, it runs like this:
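HepG2 cells transiently transfected with chimeric NR-Gal4 and GAL4-UAS reporter units, dosed 24 h. Reporter mRNA quantified by RT-PCR, fluorescent labeling, HpaI digestion and capillary electrophoresis; gain-of-signal fit versus DMSO.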

Read-out in assay [3]: E-selectin (Homo sapiens) (UniProt P16581)
As to the kind of experiment: BSK_3C_Eselectin: BioMAP Diversity Plus: 3C Assay for Eselectin Biomarker Activity (AID 2283015).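 For outcome: cell surface E-selectin protein quantified by ELISA 24 h after dosing.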 The following applies: primary human endothelial cells (HUVEC); actives raise or lower the signal. Summed up: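 Primary human umbilical vein endothelial cells (3C system), read 24 h after compound addition; E-selectin measured by ELISA. Bidirectional curve fitting against DMSO baseline; cytotoxicity by parallel SRB total-protein staining.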

Read-out in assay [4]: Interleukin-1 alpha (IL1a), IL1A (gene 3552)
As to the kind of experiment: BSK_BE3C_IL1a: BioMAP Diversity Plus: BE3C Assay for Interleukin-1 alpha (IL1a) Biomarker Activity (AID 2283016). Conditions: primary human bronchial epithelial cells; actives raise or lower the signal. Summed up: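 Human primary bronchial epithelial cells (BE3C system) were dosed with compound and IL-1a measured by ELISA 24 h later. Activity was fitted bidirectionally against DMSO baseline; cytotoxicity was tracked in parallel cultures by SRB total-protein staining.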

Read-out in assay [5]: Monocyte Chemoattractant Protein-1 (MCP1), CCL2 (gene 6347)
As to the kind of experiment: BSK_3C_MCP1: BioMAP Diversity Plus: 3C Assay for Monocyte Chemoattractant Protein-1 (MCP1) Biomarker Activity (AID 2283017). The following applies: primary human endothelial cells (HUVEC); actives raise or lower the signal. In short, it runs like this: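 Human umbilical vein endothelial cells (3C system) exposed to chemicals for 24 h; MCP-1 quantified by ELISA against the DMSO baseline with bidirectional fitting, and parallel SRB staining used to assess cytotoxicity.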

Read-out in assay [6]: Monocyte Chemoattractant Protein-1 (MCP1), CCL2 (gene 6347)
The experiment in a line: BSK_4H_MCP1: BioMAP Diversity Plus: 4H Assay for Monocyte Chemoattractant Protein-1 (MCP1) Biomarker Activity (AID 2283018). The following applies: primary human endothelial cells (HUVEC); actives raise or lower the signal. In short, it runs like this: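 Human umbilical vein endothelial cells (4H system) dosed with chemical; MCP-1 measured by ELISA 24 h after dosing. Bidirectional curve fitting against DMSO negative control as baseline; parallel SRB total-protein staining tracks overt cytotoxicity.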

Read-out in assay [7]: Human Leukocyte Antigen - DR isotype (HLADR), HLA-DRA (gene 3122)
As to the kind of experiment: BSK_3C_HLADR: BioMAP Diversity Plus: 3C Assay for Human Leukocyte Antigen - DR isotype (HLADR) Biomarker Activity (AID 2283019). Conditions: primary human endothelial cells (HUVEC); actives raise or lower the signal. Summed up: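 HUVEC monoculture, HLA-DR measured by ELISA 24 h after chemical dosing. Fitted bidirectionally against DMSO baseline; parallel SRB staining assessed cytotoxicity, with 3C proliferation read by SRB at 48 h.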

Read-out in assay [8]: Interleukin-8 (IL8), CXCL8 (gene 3576)
The experiment in a line: BSK_3C_IL8: BioMAP Diversity Plus: 3C Assay for Interleukin-8 (IL8) Biomarker Activity (AID 2283020). Conditions: primary human endothelial cells (HUVEC); actives raise or lower the signal. Summed up: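 Primary human umbilical vein endothelial cells (3C system) were exposed to test chemical for 24 h, then IL-8 was quantified by ELISA. Responses were fitted bidirectionally against DMSO vehicle as baseline.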

The target of assay [9] is human Vitamin D Receptor (VDR), VDR (gene 7421) (UniProt P11473). As to the kind of experiment: ATG_VDR_TRANS: Attagene TRANS-FACTORIAL HepG2 Assay for human Vitamin D Receptor (VDR) (AID 2283022; active = hit-call score of the fitted dose curve at least 0.9, where 1 is the maximum). Summed up: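 HepG2 cells were transiently transfected with GAL4-UAS reporter units and a chimeric VDR-Gal4 construct, then dosed for 24 hours. Reporter mRNA was quantified by RT-PCR, fluorescent labeling, HpaI digestion and capillary electrophoresis; gain of signal analysed vs DMSO.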

Read-out in assay [10]: Monokine induced gamma interferon (MIG), CXCL9 (gene 4283)
As to the kind of experiment: BSK_3C_MIG: BioMAP Diversity Plus: 3C Assay for Monokine induced gamma interferon (MIG) Biomarker Activity (AID 2283021).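 For AC50: MIG protein level measured by immunoassay in the treated endothelial cultures.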 Conditions: primary human endothelial cells (HUVEC); actives raise or lower the signal. Summed up: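 Primary human umbilical vein endothelial cells in the 3C system were exposed to chemical for 24 h, after which MIG was quantified by ELISA. Activity was fitted bidirectionally against DMSO as negative control and baseline.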

Where “and” joins values, the source holds several entries; their conditions need not be identical. Identical values can stand only once. Records with an inconclusive call do not appear. More than one record can exist for a structure, and the calls need not agree. Calls of active or inactive are those of the source. Rule for the calls, unless noted: active = hit-call score of the fitted dose curve at least 0.9, where 1 is the maximum; inactive = score below 0.9.

human Retinoid X Receptor beta (RXRb), RXRB (gene 6257), sequence (P28702 whole entry, looked up, the tested form may be a part): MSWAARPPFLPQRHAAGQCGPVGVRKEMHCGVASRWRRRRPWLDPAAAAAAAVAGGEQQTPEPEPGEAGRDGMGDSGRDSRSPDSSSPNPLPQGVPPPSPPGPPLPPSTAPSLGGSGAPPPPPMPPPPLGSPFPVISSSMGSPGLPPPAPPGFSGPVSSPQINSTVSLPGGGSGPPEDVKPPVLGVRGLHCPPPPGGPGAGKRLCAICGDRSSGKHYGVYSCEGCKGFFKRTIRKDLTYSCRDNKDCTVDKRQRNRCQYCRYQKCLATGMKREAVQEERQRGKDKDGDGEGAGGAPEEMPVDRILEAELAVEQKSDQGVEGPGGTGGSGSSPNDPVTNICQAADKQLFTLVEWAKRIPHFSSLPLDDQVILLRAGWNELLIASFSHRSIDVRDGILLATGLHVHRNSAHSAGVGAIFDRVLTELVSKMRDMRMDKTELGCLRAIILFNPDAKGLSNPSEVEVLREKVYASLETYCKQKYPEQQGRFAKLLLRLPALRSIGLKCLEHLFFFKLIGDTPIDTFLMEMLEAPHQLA
human Thyroid Receptor alpha (THRa1), THRA (gene 7067), sequence (P10827 whole entry, looked up, the tested form may be a part): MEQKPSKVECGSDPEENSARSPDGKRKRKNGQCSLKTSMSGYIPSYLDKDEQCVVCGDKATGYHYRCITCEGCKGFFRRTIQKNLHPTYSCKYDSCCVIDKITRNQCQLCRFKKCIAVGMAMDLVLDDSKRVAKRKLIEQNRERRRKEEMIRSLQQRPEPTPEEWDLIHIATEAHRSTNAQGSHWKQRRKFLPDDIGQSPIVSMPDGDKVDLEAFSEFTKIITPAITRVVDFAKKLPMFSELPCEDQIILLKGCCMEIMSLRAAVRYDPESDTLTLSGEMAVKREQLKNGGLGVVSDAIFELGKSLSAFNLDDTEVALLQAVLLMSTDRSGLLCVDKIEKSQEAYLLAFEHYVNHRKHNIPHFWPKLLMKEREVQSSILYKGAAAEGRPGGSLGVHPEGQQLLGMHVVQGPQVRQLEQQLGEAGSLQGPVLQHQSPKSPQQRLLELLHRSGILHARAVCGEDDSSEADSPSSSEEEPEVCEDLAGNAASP
E-selectin (Homo sapiens), sequence (P16581 whole entry, looked up): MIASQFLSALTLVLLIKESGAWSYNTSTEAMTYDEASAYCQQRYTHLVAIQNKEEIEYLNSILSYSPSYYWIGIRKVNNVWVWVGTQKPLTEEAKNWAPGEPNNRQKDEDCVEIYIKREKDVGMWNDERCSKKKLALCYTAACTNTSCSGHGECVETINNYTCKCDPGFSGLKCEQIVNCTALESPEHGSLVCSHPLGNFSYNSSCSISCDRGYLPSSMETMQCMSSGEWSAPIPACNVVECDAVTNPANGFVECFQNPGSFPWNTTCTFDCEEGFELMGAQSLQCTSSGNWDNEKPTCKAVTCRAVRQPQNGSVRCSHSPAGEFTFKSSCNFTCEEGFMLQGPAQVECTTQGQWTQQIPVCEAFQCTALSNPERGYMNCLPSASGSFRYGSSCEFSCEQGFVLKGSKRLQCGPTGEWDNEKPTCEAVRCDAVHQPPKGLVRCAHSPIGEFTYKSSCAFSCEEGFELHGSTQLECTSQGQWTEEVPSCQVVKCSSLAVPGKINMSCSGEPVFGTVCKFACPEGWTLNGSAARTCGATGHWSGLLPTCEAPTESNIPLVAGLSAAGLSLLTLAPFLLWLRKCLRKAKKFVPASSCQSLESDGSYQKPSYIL
human Vitamin D Receptor (VDR), VDR (gene 7421), sequence (P11473 whole entry, looked up, the tested form may be a part): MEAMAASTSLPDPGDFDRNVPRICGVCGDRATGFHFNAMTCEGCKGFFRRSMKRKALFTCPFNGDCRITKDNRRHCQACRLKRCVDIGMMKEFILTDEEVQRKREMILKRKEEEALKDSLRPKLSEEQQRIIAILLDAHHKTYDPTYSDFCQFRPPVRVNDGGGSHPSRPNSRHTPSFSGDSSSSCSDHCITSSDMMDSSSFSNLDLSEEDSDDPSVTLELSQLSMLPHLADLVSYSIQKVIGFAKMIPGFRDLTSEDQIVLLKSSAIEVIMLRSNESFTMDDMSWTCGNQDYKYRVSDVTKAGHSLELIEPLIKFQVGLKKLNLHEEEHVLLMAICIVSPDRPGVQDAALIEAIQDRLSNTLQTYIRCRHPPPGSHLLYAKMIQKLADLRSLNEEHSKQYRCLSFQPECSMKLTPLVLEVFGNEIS

Consider `c1ccc2cc3c(ccc4ccccc43)cc2c1`, for which the compound was called inactive in [1], in assay [2], in assay [3], in assay [4], in assay [5] and in [6]. Further, the outcome in assay [7], in assay [8] and in assay [9] was inactive.
One may read the AC50 as the midpoint of the concentration-response curve, whichever way the signal moves. `CCC(C)(C)C1CCC(O)CC1` (stereo not drawn): the AC50 in assay [1] is 58.7 µM (active) [middle of 4 runs]. The call in [2], in [3], in assay [4], in assay [5], in assay [6] and in assay [7] was inactive. Further, the result in [8] and in assay [9] was inactive.
With `O=c1c(-c2ccc(O)cc2)coc2cc(O)ccc12`, the outcome in assay [1], in assay [2], in assay [3], in [4], in assay [5] and in [8] was inactive. Moreover, in assay [10], the outcome was inactive. Also, the results for the AC50 in assay [6] and in assay [7] were 13.8 µM (active) and 27.1 µM (active), respectively.
`COC(=O)CCCCC(=O)OC`: the call in [1], in [2], in assay [3], in assay [4], in assay [5] and in assay [6] was inactive. The outcome in assay [7], in [8], in [10] and in assay [9] was inactive.
As for `CCCCCCCCCCCCN1CCCC1=O`, the compound was classed as inactive in assay [1], in assay [2] and in [9]. Besides, the AC50 is 31.8 µM (active) in [3]; 33.2 µM (active) in [4]; 32.7 µM (active) in assay [5]; 27.8 µM (active) in assay [6]; 30.2 µM (active) in assay [7]; 29.4 µM (active) in assay [8]. Besides, the AC50 in assay [10] was 36.7 µM (active).
In the case of `CC(C)(C)CC(C)(C)c1ccc(O)c(-n2nc3ccccc3n2)c1`, the outcome in assay [1], in [2], in [3], in assay [4], in assay [5] and in [6] was inactive. The outcome in [7], in assay [8], in assay [10] and in assay [9] was inactive.
With `CCCOC(=O)c1ccc(O)cc1`, the outcome in [1], in assay [2], in assay [3], in assay [4], in assay [5] and in assay [6] was inactive. In addition, the result in assay [7], in assay [8] and in assay [9] was inactive.
On to `O=C(O)c1ccccc1C(c1ccc(O)cc1)c1ccc(O)cc1`, for which the result in assay [1], in [2], in assay [3], in [4], in assay [5] and in [6] was inactive. Besides, the outcome in [7] and in [8] was inactive.
`CC[C@H](c1ccc(O)cc1)[C@@H](CC)c1ccc(O)cc1`: the AC50 was 3.79 µM (active) [middle of 4 runs] in assay [1]; 34.8 µM (active) in assay [3]; 24.3 µM (active) in assay [4]; 32.1 µM (active) in assay [5]; 20 µM (active) in [6]; 20.9 µM (active) in [7]. In [8], the AC50 is 33.6 µM (active). Further, the compound was called inactive in assay [2] and in [9].
In the case of `CCN(CC)CCNc1ccc(CNC=O)c2sc3ccc(OC)cc3c(=O)c12`, the AC50 in assay [1] is 0.45 µM (active); in [3] it was 27.3 µM (active); in [4] it was 29.3 µM (active); in assay [5], 19.4 µM (active); in assay [6], 20 µM (active); in assay [7] it was 13.4 µM (active). Also, the AC50 in assay [8] is 16.4 µM (active); in assay [9], 1.47 µM (active). In addition, the outcome in assay [2] was inactive.
As to `OCCC(F)(F)C(F)(F)C(F)(F)C(F)(F)C(F)(F)C(F)(F)F`, the outcome in assay [1], in [2], in [3], in assay [4], in [5] and in assay [6] was inactive. The result in assay [7] and in assay [8] was inactive. Moreover, the AC50 was 49.8 µM (active) in assay [5]; 46.1 µM (active) and 42.1 µM (active) in [7]; 45.7 µM (active) in assay [8].
Turning to `CCCCC(CC)COC(=O)CCCCC(=O)OCc1ccccc1` (stereo not drawn), the AC50 in [1] is 80.6 µM (active). The compound was called inactive in assay [2], in [3], in assay [4], in assay [5], in assay [6] and in [7]. In addition, the result in assay [8] and in assay [9] was inactive.
`CCCCCCCC(=O)O`: the outcome in assay [1], in [2], in assay [3], in [4], in assay [5] and in assay [6] was inactive. The outcome in assay [7], in [8], in assay [10] and in assay [9] was inactive.
Take `CC(C)(C)c1ccc(O)c(C(C)(C)C)c1`: the AC50 in assay [1] is 3.2 µM (active); in assay [2], 11.1 µM (active); in [3], 10.3 µM (active); in [4], 33.7 µM (active); in assay [5] it was 11.7 µM (active); in assay [6], 10 µM (active). In addition, the AC50 was 8.06 µM (active) in assay [7] and 12.9 µM (active) in assay [8]. In addition, in [9], the outcome was inactive.
On to `CC(C)CCCCCCOC(=O)CCCCC(=O)OCCCCCCC(C)C`, for which, in [1], the AC50 is 52.9 µM (active). The result in assay [2], in assay [3], in assay [4], in [5], in [6] and in [7] was inactive. Moreover, the result in assay [8] was inactive.
`CCCCCCCCC(=O)O`: the AC50 in assay [1] was 65.3 µM (active). Moreover, the call in [1], in assay [3], in assay [4], in assay [5], in assay [6] and in assay [7] was inactive. Moreover, the result in assay [8] and in assay [10] was inactive.
